From the supplement of paper PMC6555819

Assays:
Assay in all cases: PBM binding z-score (relative to random genomic background probes); higher = stronger binding; sequences stand for … in GC…GCGATTGACAGCGTAGAATGAAGG
[1] = system: FXR:RXRa (NR concentration 270 nM, RXRa partner concentration 90 nM)
In short: (§1)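 The probes on custom Agilent 4×180K protein-binding microarrays were double-stranded, with 34-nt variable regions bearing direct-repeat seeds, single-nucleotide variants, half-site ablations and random human genomic background sequences. Incubation lasted 1 h with ligand-free nuclear receptor dimers in PBS pH 7.4, 2% milk, 0.02% Triton X-100, 1 mM DTT, 0.2 mg/mL BSA and 0.4 mg/ml salmon testes DNA. Antibodies against each partner (one per run) detected bound dimers, and fluorescence scans were regression-normalized. Binding z-scores take the random background probes as reference.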

[2] = system: LXRa:RXRa (NR concentration 270 nM, RXRa partner concentration 90 nM)
In short: as §1

[3] = system: LXRa homodimer (NR concentration 270 nM)
In short: as §1

[4] = system: LXRb:RXRa (NR concentration 270 nM, RXRa partner concentration 90 nM)
In short: as §1

[5] = system: LXRb homodimer (NR concentration 270 nM)
In short: as §1

[6] = system: PPARa:RXRa (NR concentration 270 nM, RXRa partner concentration 90 nM)
In short: as §1

[7] = system: PPARg:RXRa (NR concentration 180 nM, RXRa partner concentration 90 nM)
In short: as §1

[8] = system: PPARg:RXRa 270nM:90nM, anti-RXR (NR concentration 270 nM, RXRa partner concentration 90 nM)
In short: as §1

[9] = system: PPARg:RXRa 30nM:10nM, anti-RXR (NR concentration 30 nM, RXRa partner concentration 10 nM)
In short: as §1

[10] = system: PPARg:RXRa 90nM:30nM, anti-RXR (NR concentration 90 nM, RXRa partner concentration 30 nM)
In short: as §1

[11] = system: PPARg:RXRa DBDmut IVT, anti-RXR (DBD mutation: RXRa K156A/R161A, NR concentration 270 nM, RXRa partner concentration 90 nM)
In short: as §1

[12] = system: PPARg:RXRa IVT, anti-PPARg (NR concentration 270 nM, RXRa partner concentration 90 nM)
In short: as §1

[13] = system: PPARg DBDmut:RXRa IVT, anti-PPARg (DBD mutation: PPARg1 K132A/R137A, NR concentration 270 nM, RXRa partner concentration 90 nM)
In short: as §1

[14] = system: PPARg DBDmut IVT, anti-PPARg (DBD mutation: PPARg1 K132A/R137A, NR concentration 270 nM)
In short: as §1

[15] = system: PPARg homodimer (NR concentration 180 nM)
In short: as §1

[16] = system: PXR:RXRa (NR concentration 270 nM, RXRa partner concentration 90 nM)
In short: as §1

[17] = system: PXR homodimer (NR concentration 270 nM)
In short: as §1

[18] = system: RARa:RXR (NR concentration 270 nM, RXRa partner concentration 90 nM)
In short: as §1

[19] = system: RARa homodimer (NR concentration 270 nM)
In short: as §1

[20] = system: RARb:RXRa (NR concentration 270 nM, RXRa partner concentration 90 nM)
In short: as §1

Row | Sequence | PBM binding z-score [1] | PBM binding z-score [2] | PBM binding z-score [3] | PBM binding z-score [4] | PBM binding z-score [5] | PBM binding z-score [6] | PBM binding z-score [7] | PBM binding z-score [8] | PBM binding z-score [9] | PBM binding z-score [10] | PBM binding z-score [11] | PBM binding z-score [12] | PBM binding z-score [13] | PBM binding z-score [14] | PBM binding z-score [15] | PBM binding z-score [16] | PBM binding z-score [17] | PBM binding z-score [18] | PBM binding z-score [19] | PBM binding z-score [20]
1 | CCGACTGGCGCAGAAAGGTTACCATACCATCCGG | 0.0917 | 0.658 | -0.132 | 0.749 | -1.07 | 1.8 | 0.613 | 1.16 | -0.315 | 0.337 | -0.18 | -0.419 | -0.533 | -1.05 | 0.499 | 0.354 | -0.51 | 1.14 | -0.466 | 1.35
2 | AGTCAAAGTTCACTAGGTAACGTGAGATTCAGCT | 4.64 | 4.79 | 2.64 | 2.71 | 0.742 | 4.57 | 7.14 | 6.33 | 3.41 | 5.47 | 2.52 | 4.98 | 1.48 | 1.01 | 2.06 | 3.61 | 1.97 | 2.87 | 0.41 | 4.72
3 | CCTCGGAGGACAACAGGAGGTCACAGCTGCCAGA | 2.75 | 3.93 | 3.82 | 2.82 | -0.268 | 3.42 | 1.76 | 2 | -0.188 | 1.1 | 0.582 | 1.67 | -1.61 | -1.12 | 2.8 | 4.2 | 0.604 | 4.69 | 0.924 | 3.35
4 | CCAACTGGGCCACGAAAGGTCATTGATTCAGTGA | 3.69 | 5.09 | 4.15 | 4.41 | 0.134 | 4.75 | 4.7 | 4.74 | 1.7 | 3.62 | 5.74 | 5.79 | -0.114 | -0.318 | 3.56 | 5.23 | 1.31 | 5.31 | 1.12 | 4.02
5 | CCGACTGGAGCAAAGGTTACCATACTCAGTACGA | 0.849 | 1.39 | 0.0439 | 1.71 | -0.613 | 4.5 | 8.49 | 8.31 | 8.2 | 8.54 | 2.35 | 3.51 | -0.17 | 0.137 | 0.916 | 1.77 | 0.124 | 2.73 | -0.322 | 1.74
6 | CGTCCAAGGTCAGAGAGGTTAGTGAATGCCGAGT | 5.32 | 3.46 | 0.378 | 2.89 | -0.248 | 4.18 | 2.47 | 2.56 | 0.275 | 1.48 | 2.24 | 2.47 | -0.113 | -0.422 | 2.06 | 3.93 | 4.8 | 3.47 | 0.223 | 4.7
7 | ATCTCTAGGTAACCAAGTTCAGTGGATGCCGAAC | 0.155 | 0.544 | 0.622 | 0.38 | 0.373 | 0.94 | 0.437 | 0.741 | 0.192 | 0.555 | 3.66 | 2.83 | 0.893 | 0.352 | 0.334 | 1.94 | 1.5 | 0.454 | 0.529 | 1.18
8 | ACAGACAGGTGATGAAGGTCACTCAGGCTATCAT | 1.77 | 2.17 | 0.813 | 1.96 | 0.00655 | 2.75 | 1.62 | 1.8 | 0.565 | 1.21 | 0.771 | 1.97 | 0.688 | 0.177 | 2.08 | 2.81 | 2.02 | 2.83 | 0.664 | 3.03
9 | GCTAGCAGGCCATTTGGGTGACTCAATGACGGGC | -0.535 | -0.729 | -0.901 | -1.05 | -1.19 | 0.031 | 0.218 | -0.431 | -0.682 | -0.48 | 1.46 | 0.949 | -0.802 | -0.751 | -0.989 | -0.366 | -0.793 | -0.229 | -1.01 | 0.0482
10 | ACTAGCAGGCCGAGGGTCACTCAAGATTAGTCCG | 0.88 | 1.52 | -0.557 | 1.31 | -0.725 | 2.71 | 3.61 | 4.99 | 2.21 | 4.78 | -0.156 | 1.16 | -0.888 | -0.885 | 0.902 | 1.71 | -0.0802 | 2.32 | -0.0933 | 2.43
11 | TCTTATAGGTAAAGGTGAAAGTCGAACGATATGA | 1.15 | 1.59 | 0.00548 | 1.58 | 0.488 | 3.27 | 3.38 | 4.4 | 4.42 | 4.81 | 3.92 | 3.7 | 2 | 1.77 | 1.61 | 1.11 | 0.648 | 1.96 | 1.18 | 2.21
12 | TCTAGCAGGCCAGAGGGTCAGTCAAGAGGTACGG | 0.425 | 0.152 | -0.884 | 0.413 | -1.51 | 1.35 | 0.768 | 1.81 | 1.49 | 1.68 | 0.768 | 0.496 | -0.553 | -1.25 | 0.21 | 0.465 | -0.829 | 0.985 | -0.753 | 1.77
13 | GGAAGGAGGGCATTCGAGTTGATAGCATGGCGAT | 1.31 | 1.78 | 0.199 | 0.866 | 0.337 | 1.46 | 0.926 | 1.07 | -0.0182 | 0.639 | 3.26 | 2.42 | -0.146 | 0.314 | 0.39 | 3.38 | 1.3 | 0.52 | -0.113 | 1.56
14 | TAGTCTAGGTCATTCAGGGGCCAGTATAGAAAGC | 4.17 | 4.28 | 2.05 | 3.15 | 3.06 | 4.05 | 4.7 | 4.38 | 2.33 | 3.77 | 5.32 | 5.97 | 1.69 | 1.74 | 2.29 | 2.53 | 0.48 | 3.32 | 0.639 | 3.73
15 | ACGAGTTGGTCAGCTGAGGTCACACACAATTCGG | 3.59 | 3.08 | 1.81 | 3.17 | -0.229 | 3.6 | 1.64 | 2.17 | 0.283 | 1.3 | 0.74 | 1.98 | -0.0405 | 0.48 | 2.66 | 5.43 | 2.1 | 4.82 | 0.588 | 3.59
